M1 PAM: human CHRM1 positive allosteric modulation | CHO-K1 hM1, Fluo-8 calcium fluorescence, ACh EC20; 0% = ACh EC20, 100% = maximal ACh | activation, % at 3 µM | actives 0.088% (n = 360,000) | AID 588819; in the data active = activation above about 19%, passing the limit was not always enough
Target sequence (P11229 whole entry, looked up): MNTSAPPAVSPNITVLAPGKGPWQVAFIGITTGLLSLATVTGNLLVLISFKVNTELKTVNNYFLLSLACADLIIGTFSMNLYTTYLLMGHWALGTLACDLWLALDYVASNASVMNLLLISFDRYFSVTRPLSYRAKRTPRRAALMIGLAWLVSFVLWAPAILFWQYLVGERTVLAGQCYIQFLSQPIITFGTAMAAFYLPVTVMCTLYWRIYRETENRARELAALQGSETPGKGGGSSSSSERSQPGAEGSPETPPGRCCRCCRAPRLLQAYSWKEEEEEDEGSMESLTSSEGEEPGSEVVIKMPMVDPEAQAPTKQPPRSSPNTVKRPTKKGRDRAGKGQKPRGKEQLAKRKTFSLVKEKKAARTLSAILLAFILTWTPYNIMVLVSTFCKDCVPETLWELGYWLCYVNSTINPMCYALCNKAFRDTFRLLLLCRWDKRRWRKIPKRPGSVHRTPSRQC
M1 ag parental: nonselective activator or artifact in parental CHO-K1 cells; Fluo-8 calcium fluorescence; scaled to maximal ATP response, vehicle zero; activation, % at 3 µM; actives 0.48% (n = 360,000); in the data active = activation above about 15%;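 note: untransfected CHO-K1 host cells lacking M1 receptor as counterscreen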
CHO-K1 Ca antag: nonselective inhibitor or artifact in parental CHO-K1 cells; inhibition, % at 3 µM; ATP-induced calcium, Fluo-8 fluorescence; AID 602250; actives 0.6% (n = 360,000);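 active = inhibition above a per-plate cutoff, the plate's mean sample inhibition plus 3 SD, cut at about 24% in these data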;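 note: 0% = DMSO plus EC80 ATP and 100% = DMSO alone without ATP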
CHRM1 agonist: activates human CHRM1 receptor | P11229 | CHO-K1 hM1, Fluo-8 calcium fluorescence, agonist mode; 0% DMSO, 100% acetylcholine EC100 | activation, % at 3 µM | actives 0.33% (n = 360,000) | AID 588814;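 active = activation above the run's mean compound activation plus 3 SD, cut at about 16% in these data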;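 note: peak over basal fluorescence ratio within a 140 s kinetic read after compound addition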
CHRM1 antagonist: human CHRM1 antagonism | P11229 | CHO-K1 hM1, Fluo-8 calcium fluorescence, ACh EC80 antagonist | inhibition, % at 3 µM | actives 1.3% (n = 360,000) | AID 588852;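 active = percent inhibition above its own plate's cutoff, namely the mean of that plate's compound wells plus 3 SD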;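 note: peak over basal fluorescence ratio during 140 s after agonist addition; 0% = ACh EC80 plus DMSO and 100% = DMSO alone without agonist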
M1 PAM parental: nonselective activator or artifact in parental CHO-K1 calcium assay; ATP EC20, Fluo-8 calcium fluorescence; 0% at ATP EC20, 100% at ATP max; activation, % at 3 µM; actives 0.02% (n = 360,000); AID 602247;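 active = activation above the run cutoff, the mean activation of all test compounds plus 3 SD, cut at about 40% in these data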;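 note: peak over basal fluorescence ratio in a 140 s read after ATP addition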
Active calls of the source: *. Compounds with a hit are over-represented: about 2.3% of the library has one in this group of screens.

Screening O=C(NCCO)C(O)C(O)C(=O)NCCO (configuration not stated) returned M1 PAM -2.4, M1 ag parental 0.4, CHO-K1 Ca antag 0.1, CHRM1 agonist -4.9, CHRM1 antagonist 2.6 and M1 PAM parental -0.6.
Screening O=C(Nc1ccccc1)c1ccc(CN2CCc3ccccc3C2)cc1 returned M1 PAM -11.2, M1 ag parental 7.1, CHO-K1 Ca antag 23.9*, CHRM1 agonist -12.8, CHRM1 antagonist -5.6 and M1 PAM parental -12.8.
Cc1ccc(S(=O)(=O)n2c(N)nc3ccccc32)cc1 was read as M1 PAM -27.0, M1 ag parental 2.3, CHO-K1 Ca antag -19.6, CHRM1 agonist -8.5, CHRM1 antagonist 98.0* and M1 PAM parental 15.9.
`Cc1cc(C)nc(SCCCNCc2ccc(Br)cc2)n1` gave M1 PAM -10.0, M1 ag parental 2.5, CHO-K1 Ca antag 7.0, CHRM1 agonist 27.2*, CHRM1 antagonist 7.6 and M1 PAM parental -14.5.
CC(=O)Nc1cccc(/C(C)=N/Nc2ccc(S(=O)(=O)Nc3ccccc3C(=O)O)cc2[N+](=O)[O-])c1 was read as M1 PAM 5.8, M1 ag parental -0.4, CHO-K1 Ca antag -9.0, CHRM1 agonist -1.7, CHRM1 antagonist -4.1 and M1 PAM parental -7.2.
`Cc1nc2c(OCc3ccc(C(F)(F)F)cc3)cccn2c1N(C)CC1CC1` gave M1 PAM -32.8, M1 ag parental 6.9, CHO-K1 Ca antag 8.7, CHRM1 agonist -3.9, CHRM1 antagonist 36.0* and M1 PAM parental -2.6.
`O=C(Nc1ccc(OC(F)(F)F)cc1)Nc1cccnc1` gave M1 PAM 3.2, M1 ag parental 4.0, CHO-K1 Ca antag 0.1, CHRM1 agonist 1.0, CHRM1 antagonist -2.8 and M1 PAM parental -1.6.
COc1ccc(CN2CCNC(=O)C2CC(=O)NCc2csc(C)n2)c(F)c1 (configuration not stated) was read as M1 PAM 11.4, M1 ag parental 0.5, CHO-K1 Ca antag -6.6, CHRM1 agonist -2.9, CHRM1 antagonist -15.9 and M1 PAM parental -9.6.
Screening CC(C)(C)OC(=O)N[C@H](C(=O)OC(C)(C)C)c1ccc2ccccc2c1 returned M1 PAM 9.4, M1 ag parental 0.2, CHO-K1 Ca antag -13.7, CHRM1 agonist 1.8, CHRM1 antagonist 4.5 and M1 PAM parental 15.8.
COc1cc(/C=N/NC(=O)C2COc3ccccc3O2)ccc1O (configuration not stated) was read as M1 PAM -7.9, M1 ag parental 1.9, CHO-K1 Ca antag 14.7, CHRM1 agonist -2.2, CHRM1 antagonist 8.0 and M1 PAM parental -6.6.
Screening C=C(C)CNC(=S)N/N=C(\C)c1ccc(-n2ccnc2)cc1 returned M1 PAM -1.8, M1 ag parental 5.2, CHO-K1 Ca antag -19.2, CHRM1 agonist -2.4, CHRM1 antagonist -4.4 and M1 PAM parental 11.8.
O=C(O)CSc1nnc(-c2cccc(S(=O)(=O)N3CCOCC3)c2)n1-c1cccc(Cl)c1 was read as M1 PAM 15.0, M1 ag parental 1.5, CHO-K1 Ca antag -18.1, CHRM1 agonist -2.0, CHRM1 antagonist -18.0 and M1 PAM parental 18.9.
`COc1ccc(OC)c(/C=C2/Sc3ccccc3C2=O)c1` gave M1 PAM -13.5, M1 ag parental 37.7*, CHO-K1 Ca antag 34.6*, CHRM1 agonist 25.0*, CHRM1 antagonist 31.2 and M1 PAM parental -5.9.
For CN(Cc1ccccc1)C(=O)CN1C(=O)COc2ccc(S(=O)(=O)N3CCCC3)cc21 the results were M1 PAM 3.6, M1 ag parental 0.5, CHO-K1 Ca antag -13.3, CHRM1 agonist -4.9, CHRM1 antagonist -3.7 and M1 PAM parental 14.2.
COc1cccc(-c2nc(CS(=O)(=O)CC(=O)NCc3ccccc3)c(C)o2)c1 was read as M1 PAM 2.9, M1 ag parental 0.6, CHO-K1 Ca antag 2.7, CHRM1 agonist -1.8, CHRM1 antagonist -5.7 and M1 PAM parental 16.4.
For Cc1csc2ncnc(N3CCN(C(=S)Nc4ccc(C(F)(F)F)cc4)CC3)c12 the results were M1 PAM -13.8, M1 ag parental 11.2, CHO-K1 Ca antag 19.6, CHRM1 agonist -1.7, CHRM1 antagonist 42.9* and M1 PAM parental -3.2.
Cc1[nH][nH]c(=O)c1C(c1c(C)[nH][nH]c1=O)c1cn(Cc2ccc(Cl)c(Cl)c2)c2ccccc12 was read as M1 PAM 10.4, M1 ag parental 1.0, CHO-K1 Ca antag 0.2, CHRM1 agonist 20.3*, CHRM1 antagonist 4.1 and M1 PAM parental 20.3.
`CCC(=O)Nc1nc(-c2ccc3c(c2)OCCO3)cs1` gave M1 PAM 0.9, M1 ag parental 0.6, CHO-K1 Ca antag 4.5, CHRM1 agonist -2.7, CHRM1 antagonist -3.7 and M1 PAM parental 1.4.
`OCC[C@@H]1C[C@H](O)[C@@H](O)[C@]2(OCc3ccc(CO)cc32)O1` gave M1 PAM 10.9, M1 ag parental 0.1, CHO-K1 Ca antag 14.0, CHRM1 agonist 0.2, CHRM1 antagonist -6.0 and M1 PAM parental 14.6.
`COC(=O)C1CCN(C2CN(Cc3ccc([N+](=O)[O-])cc3)S(=O)(=O)C2)CC1` (configuration not stated) gave M1 PAM 3.4, M1 ag parental 0.5, CHO-K1 Ca antag 12.1, CHRM1 agonist -3.2, CHRM1 antagonist -0.1 and M1 PAM parental 5.7.
COC(=O)c1sccc1NC(=O)c1ccc(C(C)C)cc1 was read as M1 PAM 6.1, M1 ag parental 0.2, CHO-K1 Ca antag 7.2, CHRM1 agonist 1.3, CHRM1 antagonist -15.3 and M1 PAM parental 11.3.
Screening O=C(COc1ccc2c(-c3ccccc3)cc(=O)oc2c1)Nc1ccc(CCO)cc1 returned M1 PAM -11.0, M1 ag parental 17.8*, CHO-K1 Ca antag 25.9*, CHRM1 agonist 4.9, CHRM1 antagonist 23.8 and M1 PAM parental -20.0.
Screening c1ccc(-c2ccccc2OCCN2CCCC2)cc1 returned M1 PAM -28.6, M1 ag parental -0.1, CHO-K1 Ca antag 18.4, CHRM1 agonist -11.2, CHRM1 antagonist 67.6* and M1 PAM parental -23.5.
O=C(COC(=O)C12CC3CC(CC(Br)(C3)C1)C2)Nc1cccc(S(=O)(=O)N2CCOCC2)c1 was read as M1 PAM -3.7, M1 ag parental 0.9, CHO-K1 Ca antag 2.8, CHRM1 agonist -0.1, CHRM1 antagonist 18.9 and M1 PAM parental -4.8.
Screening O=Nc1c(O)n(Cc2ccc(Cl)cc2)c2ccccc12 returned M1 PAM 21.8*, M1 ag parental 0.0, CHO-K1 Ca antag -5.2, CHRM1 agonist 18.4*, CHRM1 antagonist -15.8 and M1 PAM parental 5.3.
`COCc1ccc(C(=O)N(C)C2CCCN(Cc3ccccc3F)C2)o1` (configuration not stated) gave M1 PAM -22.1, M1 ag parental 1.3, CHO-K1 Ca antag -8.9, CHRM1 agonist -5.2, CHRM1 antagonist 89.6* and M1 PAM parental 14.7.

Compound activity (PubChem)
